Source: PubChem BioAssay (The Scripps Research Institute Molecular Screening Center)
FBW7 act = activators of human E3 ligase FBW7; AID 1259310; normalized activity (activation), % at 26.1 µM; Q969H0; hit rate 0.13% among 650,000; AlphaScreen FBW7–phospho-cyclin E peptide binding, activator screen; in the data active = normalized activity above about 1.9%;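 note: purified mutant Fbw7 with reduced substrate affinity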
TEAD-YAP inh = TEAD-YAP interaction inhibition. HEK-TIYL cells, TEAD-Gal4/YAP UAS-luciferase luminescence. inhibition, % at 9.12 µM. hit rate 1.4% among 640,000; in the data active = inhibition above about 32%;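 note: 0% = median of test compound wells and 100% = reference inhibitor wells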
MITF primary = blocks human microphthalmia-associated transcription factor | AlphaScreen MITF homodimerization, bead proximity signal | inhibition, % at 2.6 µM | hit rate 0.91% among 650,000 | O75030; in the data active = inhibition above about 50%;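 note: 0% = vehicle wells with protein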
Target sequence (O75030 whole entry, looked up): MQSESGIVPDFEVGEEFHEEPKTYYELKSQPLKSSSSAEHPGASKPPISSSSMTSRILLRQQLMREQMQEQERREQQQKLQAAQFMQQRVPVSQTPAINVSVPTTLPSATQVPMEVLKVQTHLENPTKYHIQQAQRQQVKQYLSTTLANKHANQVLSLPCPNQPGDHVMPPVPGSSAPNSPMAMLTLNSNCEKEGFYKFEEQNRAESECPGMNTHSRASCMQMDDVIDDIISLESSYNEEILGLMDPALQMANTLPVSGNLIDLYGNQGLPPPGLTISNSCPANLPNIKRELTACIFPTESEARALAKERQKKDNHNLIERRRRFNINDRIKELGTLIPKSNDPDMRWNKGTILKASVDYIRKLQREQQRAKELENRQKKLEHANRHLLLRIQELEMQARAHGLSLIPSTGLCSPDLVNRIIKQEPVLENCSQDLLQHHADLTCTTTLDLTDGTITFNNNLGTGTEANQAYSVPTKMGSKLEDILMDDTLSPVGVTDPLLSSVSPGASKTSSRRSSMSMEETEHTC
GPR151 activ = activates the human receptor GPR151 | Q8TDV0 | PathHunter beta-arrestin GPR151 cells, luminescence | activation, % at 11.2 µM | hit rate 1% among 650,000 | AID 1508602; in the data active = activation above about 4.9%;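 note: 0% = median of compound wells and 100% = cells with positive control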
GPR151 confirm = confirmation of human GPR151 activators; shares compounds with GPR151 activ; GPR151 PathHunter beta-arrestin cells, luminescence, 90 min; % of EA-reagent control over plate median; activation, % at 11.2 µM; 6,700 tested, under 10 active; AID 1508609;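 active = mean percent activation across replicates above the confirmation screen cutoff of 4.91%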
GPR119 ag = GPR119 activation, counter-screen for GPR151 activators; shares compounds with GPR151 activ; GPR119 PathHunter beta-arrestin cells, luminescence, 90 min; 0 = compound-well median, 100 = enzyme-acceptor control; activation, % at 11.2 µM; hit rate 0.3% among 6,700; AID 1508611;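 active = mean percent activation in the counterscreen above 29.09%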;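 note: counterscreen on off-target GPR119 to flag nonselective hits from the GPR151 activator screen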
An asterisk follows results filed as active; / = no result given; ! = not active in a repeat. Most compounds without a hit are left out; they make up all but 3.5% or so of the library.

SMILES	FBW7 act	TEAD-YAP inh	MITF primary	GPR151 activ	GPR151 confirm	GPR119 ag
CCNc1nc(C)cc(NCc2cccc(C(F)(F)F)c2)n1	0	18	7	-1	/	/
CC(=O)c1cccc(NC(=O)COc2c(C)cccc2C)c1	0	-7	-14	5.2*	0	-12
Cc1ccc(S(=O)(=O)N2C(=O)CCC2C(=O)O/N=C(\N)c2cccnc2)cc1 (stereo not drawn)	0	2	3	5.2*	1	7
CCOc1cc(/C=C2\C(=O)NC(=O)N(c3ccc(Br)c(C)c3)C2=O)ccc1O	0	5	3	5.0*	0	-6
O=C(O)Cc1ccc(NC(=O)c2ccccc2-c2ccccc2C(=O)O)cc1	0	7	7	6.6*	-1	-11
COc1ccc2c(=O)c(Oc3ccc(F)cc3)c(C)oc2c1C	0	4	-33	0	/	/
COc1ccccc1OCCCN1C(=O)C(=O)c2cc(Br)cc(C)c21	0	13	-4	14*	1	15
c1ccc2c(c1)CCN(CCCNc1nc3ccccc3n3nnnc13)C2	0	-9	1	6.7*	0	-7
CCN(CC(=O)NC1CCCCCC1)S(=O)(=O)c1ccc(C)cc1	0	-6	-1	5.4*	2	2
CC(=O)Nc1cccc(-c2csc(Nc3ccccc3Cl)n2)c1	0	-67	1	5.0*	0	5
CCOC(=O)C1(Cc2ccc(OC)cc2)CCN(S(=O)(=O)c2cccc(C)c2)CC1	0	-1	0	-1	/	/
CCCCOC(=O)C1=C(C)NC(=O)NC1c1cc2c(cc1Br)OCO2 (stereo not drawn)	0	9	-6	5.1*	1	9
COc1ccc(N(CC(=O)Nc2ccccc2-c2ccccc2)S(C)(=O)=O)cc1	0	-1	3	15*	-1	-3
Cc1sc2ncnc(N/N=C/c3cccc([N+](=O)[O-])c3)c2c1C	0	-4	-8	2	/	/
O=C(O)COc1ccc(C2C3=C(CCCC3=O)OC3=C2C(=O)CCC3)cc1	0	0	2	6.2*	1	0
O=C(c1cc(Cl)ccc1[N+](=O)[O-])n1cnc2ccccc21	1	9	15	-1	/	/
COc1ccc(-c2noc(-c3nnn(CC(=O)Nc4ccccc4)c3N)n2)cc1	0	-5	12	-1	/	/
COc1ccc(-c2cc(C(F)(F)F)n3nc(C(=O)NCCc4ccccc4)cc3n2)cc1	0	2	14	13*	0	-3
FC(F)(F)c1cccc(NC(=S)N2CCSC2c2ccc(Br)cc2)c1 (stereo not drawn)	0	-5	-12	6.4*	1	-2
CCOc1ccc(CN2CCN(S(=O)(=O)CC)CC2)cc1	0	0	42	0	/	/
Cc1ccc(NC(=O)c2ccc(-c3ccccc3)cc2)c(Br)c1	0	-14	-6	0	/	/
O=C(CSc1ccc(-c2ccccn2)nn1)N1CCN(c2ccccc2)CC1	-2	7	9	-1	/	/
COc1ccc(/C=N/N(CCO)C(=S)Nc2ccccc2)cc1	0	-12	-1	0	/	/
COc1cccc(C=O)c1OCc1ccc(Br)cc1	0	-8	-9	-2	/	/
FC(F)(F)c1cccc(CNc2ccnc(-c3ccccc3)n2)c1	0	37*!	11	5.0*!	1	-4
SMILES	FBW7 act	TEAD-YAP inh	MITF primary	GPR151 activ	GPR151 confirm	GPR119 ag
COc1cccc(NC(=O)Nc2ccc(C(N)=O)cc2)c1	1	1	13	-1	/	/
CCOc1ccc(N2CC(C(=O)OC)CC2=O)cc1 (stereo not drawn)	0	9	3	6.4*	0	-1
COc1cc(Nc2cc(N3CCN(c4ccccn4)CC3)ncn2)cc(OC)c1OC	0	-13	-9	-1	/	/
COC(=O)c1ccc(NC2c3ccccc3C(=O)N2c2ccc(C)cn2)cc1 (stereo not drawn)	1	-38	14	-1	/	/
N#CC(C#N)=c1s/c(=C\c2cc3c(cc2[N+](=O)[O-])OCO3)c(=O)n1-c1ccc(F)cc1	0	7	12	1	/	/
COc1ccc(CNC2C3CC4CC(C3)CC2C4)c(OC)c1 (stereo not drawn)	0	5	5	5.6*	0	-6
OC[C@H]1O[C@@H](Oc2cc(O)cc(/C=C/c3ccc(O)cc3)c2)[C@H](O)[C@@H](O)[C@@H]1O	0	12	5	2	/	/
Cn1c(N)c(S(=O)(=O)Nc2cccc(Cl)c2)c(=O)n(C)c1=O	0	-2	3	7.7*	0	0
COc1cc(-c2nnn(CC(=O)Nc3nnc(C)s3)n2)ccc1OCc1ccccc1	0	-4	2	0	/	/
COc1cncc(-c2cncc(-c3ccc(C)cc3)n2)c1	0	-8	-9	0	/	/
Clc1cccc(CSc2nnc(-c3ccc(Cl)cc3Cl)o2)c1	0	-1	13	-2	/	/
CN1/C(=C2/SC(=Nc3ccc(C4CCCCC4)cc3)N(c3ccccc3)C2=O)Sc2ccccc21	0	5	-1	0	/	/
COc1ccc(Cl)cc1NC(=O)CN1CCC(n2nnc3ccccc32)CC1	0	-23	14	5.3*	0	-2
CSc1nnc(-c2ccco2)n1-c1ccccc1	0	-3	3	5.1*	1	13
Cc1ccccc1Cc1c(C)nc2nc(SCC(=O)NC(C)(C)C)nn2c1C	0	1	7	16*	0	-10
COc1ccc(S(=O)(=O)N2CCN(CC(=O)c3ccco3)CC2)cc1OC	0	2	7	12*	0	0
COc1ccc(OC)c(C(C)NC(=O)c2ccc(F)cc2)c1 (stereo not drawn)	0	5	26	5.4*	0	-3
CN1C(=O)/C(=C2\SC(=S)N(c3ccc(CC(=O)O)cc3)C2=O)c2ccccc21	0	3	11	6.9*	0	0
COCCO[C@H]1[C@H](NC(=O)C(C)C)c2ccccc2C12CCN(C(=O)C1CCCC1)CC2	0	7	-4	-1	/	/
CCOC(=O)C1=C(C(F)(F)F)NC(=S)NC1c1cccc([N+](=O)[O-])c1 (stereo not drawn)	0	2	17	0	/	/
Cc1cccc(NC(=O)CSc2nsc(SCC(=O)Nc3cccc(C)c3)n2)c1	0	-2	-6	-1	/	/
C=CCN(c1ccccc1)S(=O)(=O)c1cc(C(=O)Nc2ccc(C)c(F)c2)ccc1F	0	2	5	1	/	/
O=C1COc2cc(-c3c(NC4CCCCC4)c(=O)c3=O)ccc2N1	0	-6	4	14*	0	-2
COc1cc(/C=C2/N=C(c3ccc(-c4ccccc4)cc3)OC2=O)cc(OC)c1OC	0	-2	-4	0	/	/
COc1ccccc1CN1CCCCCC1	0	2	18	1	/	/
CCOc1ccc(N2CC(C(=O)Nc3c(C)cc(C)cc3C)CC2=O)cc1 (stereo not drawn)	0	1	9	0	/	/
